Where “and” joins values, the source holds several entries; their conditions need not be identical. Identical values can stand only once. Records with an inconclusive call do not appear. Calls of active or inactive are those of the source. Unless noted, the call rests on the fitted dose curve; in most records, active means well fitted curve in the direction sought with a large enough effect in the repeat runs; inconclusive means weak or mixed curves; inactive means no such curve, though single readings can be large; an effect the other way counts as inactive or inconclusive.
Assays:
[1] = qHTS assay to identify small molecule antagonists of the thyroid receptor (TR) signaling pathway (AID 743065); further: nearly all actives have a fitted effect of over 55% in size; further: potency means the concentration at half of the fitted maximal effect
Outline: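 GH3.TRE-Luc rat pituitary cells carrying two TR response elements driving luciferase were plated for 4 h, given compound plus 1 nM T3 (final), and incubated 23.5 h at 37 C. ONE-Glo luminescence measured reporter inhibition; CellTiter-Fluor fluorescence tracked cytotoxicity.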

[2] = system: thyroid hormone receptor (rat, GH3 cells); experiment: qHTS assay to identify small molecule agonists of the thyroid receptor (TR) signaling pathway (AID 743066; calls by dose curve)
[3] = molecular target: Estrogen receptor (Homo sapiens) (UniProt P03372); experiment: qHTS assay to identify small molecule antagonists of the estrogen receptor alpha (ER-alpha) signaling pathway (AID 743069; active means well fitted curve in the direction sought with a large enough effect in the signal ratio in the repeat runs, not every such curve was filed as active; the % refers to the signal ratio)
Outline: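 Screening used a UAS-driven beta-lactamase reporter integrated into HEK293 cells expressing ER-alpha, stimulated with 17beta-estradiol alongside test compounds over 18 hr at 37C; signal came from LiveBLAzer B/G FRET fluorescence.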

[4] = qHTS assay to identify small molecule antagonists of the estrogen receptor alpha (ER-alpha) signaling pathway - cell viability counter screen (AID 743074; calls by dose curve; further: nearly all actives have a fitted effect of over 45% in size)
[5] = molecular target: Estrogen receptor (Homo sapiens) (UniProt P03372); experiment: qHTS assay to identify small molecule agonists of the estrogen receptor alpha (ER-alpha) signaling pathway (AID 743075; calls by dose curve; further: potency means the concentration at half of the fitted maximal effect)
[6] = molecular target: Estrogen receptor (Homo sapiens) (UniProt P03372); experiment: qHTS assay to identify small molecule agonists of the estrogen receptor alpha (ER-alpha) signaling pathway using the BG1 cell line (AID 743079); conditions: BG1Luc4E2 cells, ERE-luciferase agonist, 22 h; further: nearly all actives have a fitted effect of over 20% in size; further: potency means the concentration at half of the fitted maximal effect
[7] = qHTS assay to identify small molecule antagonists of the estrogen receptor alpha (ER-alpha) signaling pathway using the BG1 cell line (AID 743080; calls by dose curve;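 further: BG1 cells stimulated with 17beta-estradiol alongside compound; nearly all actives have a fitted effect of over 25% in size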)
Outline: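 After 5 days in phenol-red-free 10% charcoal-stripped FBS medium, BG1-Luc-4E2 cells were seeded, left 24 h at 37 C, co-treated with compounds and 17beta-estradiol for 21.5 h, then assayed for viability and luciferase.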

[8] = qHTS assay to identify small molecule antagonists of the estrogen receptor alpha (ER-alpha) signaling pathway using the BG1 cell line - cell viability counter screen (AID 743081);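 further: compound given together with 17beta-estradiol as the ER stimulus; nearly all actives have a fitted effect of over 45% in size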
Aromatase (Homo sapiens) = Aromatase (Homo sapiens) (UniProt P11511); experiment: qHTS assay to identify aromatase inhibitors (AID 743083); further: nearly all actives have a fitted effect of over 55% in size
[9] = qHTS assay to identify aromatase inhibitors - cell viability counter screen (AID 743084);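 further: cells stimulated with testosterone during compound exposure; nearly all actives have a fitted effect of over 55% in size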
On the % scale 0 is the no-effect control and ±100 the full control effect.

Sequence of Aromatase (Homo sapiens) (P11511 whole entry, looked up): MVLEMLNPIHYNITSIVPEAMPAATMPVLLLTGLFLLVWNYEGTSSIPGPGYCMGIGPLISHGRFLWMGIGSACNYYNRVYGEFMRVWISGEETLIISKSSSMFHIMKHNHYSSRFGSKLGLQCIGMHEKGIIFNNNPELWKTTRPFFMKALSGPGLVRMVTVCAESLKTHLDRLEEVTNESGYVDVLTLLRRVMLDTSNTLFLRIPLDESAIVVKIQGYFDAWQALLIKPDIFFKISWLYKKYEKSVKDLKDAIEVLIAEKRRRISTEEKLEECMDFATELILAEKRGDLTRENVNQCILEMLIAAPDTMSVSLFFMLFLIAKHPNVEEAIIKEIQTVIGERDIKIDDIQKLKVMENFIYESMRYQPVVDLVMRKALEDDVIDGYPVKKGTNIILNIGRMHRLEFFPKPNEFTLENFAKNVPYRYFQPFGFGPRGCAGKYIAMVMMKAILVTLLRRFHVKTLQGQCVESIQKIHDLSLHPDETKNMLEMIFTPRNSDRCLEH
Sequence of Estrogen receptor (Homo sapiens) (P03372 whole entry, looked up): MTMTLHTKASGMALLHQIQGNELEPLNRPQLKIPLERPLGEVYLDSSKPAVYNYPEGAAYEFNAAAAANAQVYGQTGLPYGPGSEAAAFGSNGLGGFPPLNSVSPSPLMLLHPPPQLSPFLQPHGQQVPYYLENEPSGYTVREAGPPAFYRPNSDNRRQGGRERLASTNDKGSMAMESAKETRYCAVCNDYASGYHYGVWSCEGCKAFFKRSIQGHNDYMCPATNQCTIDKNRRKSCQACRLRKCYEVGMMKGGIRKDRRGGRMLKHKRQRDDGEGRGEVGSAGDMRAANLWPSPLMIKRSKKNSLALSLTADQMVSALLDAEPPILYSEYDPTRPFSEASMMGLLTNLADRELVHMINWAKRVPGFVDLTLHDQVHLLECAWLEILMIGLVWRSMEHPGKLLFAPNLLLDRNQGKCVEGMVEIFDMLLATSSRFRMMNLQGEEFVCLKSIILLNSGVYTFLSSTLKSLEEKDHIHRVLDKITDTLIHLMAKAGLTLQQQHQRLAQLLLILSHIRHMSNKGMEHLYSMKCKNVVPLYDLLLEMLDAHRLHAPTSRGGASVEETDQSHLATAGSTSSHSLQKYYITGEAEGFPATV

NC1(c2ccccc2)CCCCC1
inactive: Potency [2] | Potency [3] | Potency [4] | Potency [5] | activation ([6]; at 70.3 µM (top of the series)) 0.0889% | Potency [7] | Potency [8] | Potency (Aromatase (Homo sapiens)) | Potency [9]
active: Potency [1] 48.1 µM

Cc1ccc2c(c1)C1CN(C)CCC1N2 (configuration not stated)
inactive: Potency [1] | Potency [2] | Potency [4] | Potency [5] | activation ([6]; at 70.3 µM (top of the series)) -4.51% | Potency [7] | Potency [8] | Potency (Aromatase (Homo sapiens)) | Potency [9]

CCC(C(N)=O)N1CCCC1=O (configuration not stated)
active: Potency [6] 21.1 µM
inactive: Potency [1] | Potency [2] | Potency [3] | Potency [4] | Potency [5] | Potency [7] | Potency [8] | Potency (Aromatase (Homo sapiens)) | Potency [9]

COc1cccc(C=O)c1
inactive: Potency [1] | Potency [2] | Potency [4] | Potency [5] | activation ([6]; at 70.3 µM (top of the series)) -1.53% | Potency [7] | Potency [8] | Potency (Aromatase (Homo sapiens)) | Potency [9]

COc1cc(CC(C)N)cc(OC)c1OC (configuration not stated)
inactive: Potency [1] | Potency [2] | Potency [3] | Potency [5] | activation ([6]; at 95 µM (top of the series)) -7.73% | Potency [7] | Potency (Aromatase (Homo sapiens)) | Potency [9]

Clc1ccc(C(Cl)(Cl)Cl)cn1
inactive: Potency [1] | Potency [2] | Potency [3] | Potency [4] | Potency [5] | activation ([6]; at 70.3 µM (top of the series)) -9.37% | Potency [8] | Potency (Aromatase (Homo sapiens)) | Potency [9]

COc1cccc([C@@]2(O)CCCC[C@@H]2CN(C)C)c1
inactive: Potency [1] | Potency [2] | Potency [4] | Potency [5] | activation ([6]; at 70.3 µM (top of the series)) 7.73% | Potency [7] | Potency [8] | Potency (Aromatase (Homo sapiens))

CCCCCCC(=O)CCCCCC/C=C/C[C@@H](O)[C@H](O)[C@@](N)(CO)C(=O)O
inactive: Potency [1] | Potency [2] | Potency [3] | Potency [4] | Potency [5] | activation ([6]; at 70.3 µM (top of the series)) -8.98% and -0.434% | Potency [7] | Potency [8] | Potency (Aromatase (Homo sapiens)) | Potency [9]

CC(Cc1ccccc1)NCCn1cnc2c1c(=O)n(C)c(=O)n2C (configuration not stated)
inactive: Potency [1] | Potency [2] | Potency [3] | Potency [5] | activation ([6]; at 70.3 µM (top of the series)) -17.2% | Potency [8] | Potency (Aromatase (Homo sapiens))

BrCc1ccc(Br)cc1
inactive: Potency [1] | Potency [2] | Potency [3] | Potency [4] | Potency [5] | activation ([6]; at 70.3 µM (top of the series)) -9.06% | Potency [7] | Potency [8] | Potency (Aromatase (Homo sapiens)) | Potency [9]

S=C=S
inactive: Potency [1] | Potency [2] | Potency [3] | Potency [4] | Potency [5] | activation ([6]; at 70.3 µM (top of the series)) -5.81% and -2.85% | Potency [7] | Potency [8] | Potency (Aromatase (Homo sapiens)) | Potency [9]

CCOP(=S)(OCC)SCCl
inactive: Potency [1] | Potency [2] | Potency [3] | Potency [5] | activation ([6]; at 70.3 µM (top of the series)) 9.52% | Potency [7] | Potency [8]

C/C=C/CC#N
inactive: Potency [1] | Potency [2] | Potency [3] | Potency [5] | Potency [7] | Potency [8] | Potency (Aromatase (Homo sapiens)) | Potency [9]

C=CC1(C)OC(=O)N(c2cc(Cl)cc(Cl)c2)C1=O (configuration not stated)
inactive: Potency [1] | Potency [2] | Potency [3] | Potency [4] | Potency [5] | activation ([6]; at 70.3 µM (top of the series)) -20.8% and -18.1% | Potency [7] | Potency [8] | Potency (Aromatase (Homo sapiens)) | Potency [9]

CCOC(=O)Nc1cccc(OC(=O)Nc2ccccc2)c1
inactive: Potency [1] | Potency [2] | Potency [3] | Potency [4] | Potency [5] | Potency [8] | Potency (Aromatase (Homo sapiens)) | Potency [9]
active: Potency [6] 27.3 µM

CC(O)CCl (configuration not stated)
inactive: Potency [1] | Potency [2] | Potency [3] | Potency [4] | Potency [5] | activation ([6]; at 70.3 µM (top of the series)) 8.02% | Potency [7] | Potency [8] | Potency (Aromatase (Homo sapiens)) | Potency [9]

CC#Cc1cc(C)nc(Nc2ccccc2)n1
inactive: Potency [1] | Potency [2] | Potency [3] | Potency [5] | Potency [8] | Potency (Aromatase (Homo sapiens)) | Potency [9]

CCOC1Oc2ccc(OS(C)(=O)=O)cc2C1(C)C (configuration not stated)
inactive: Potency [1] | Potency [2] | Potency [3] | Potency (Aromatase (Homo sapiens)) | Potency [9]

O=C(Cl)/C=C/C(=O)Cl
inactive: Potency [1] | Potency [2] | Potency [3] | Potency [5] | activation ([6]; at 95 µM (top of the series)) 5.56% | Potency [7] | Potency [8] | Potency (Aromatase (Homo sapiens)) | Potency [9]

COc1ccc(C=O)cc1O
inactive: Potency [1] | Potency [2] | Potency [4] | Potency [5] | activation ([6]; at 95 µM (top of the series)) 10.8% | Potency [7] | Potency [8] | Potency (Aromatase (Homo sapiens)) | Potency [9]

ClC1=C(Cl)C2(Cl)C(CBr)CC1(Cl)C2(Cl)Cl (configuration not stated)
inactive: Potency [2] | Potency [3] | Potency [4] | Potency [5] | activation ([6]; at 70.3 µM (top of the series)) -8.81% and -11.5% | Potency [7] | Potency [8] | Potency (Aromatase (Homo sapiens)) | Potency [9]
active: Potency [1] 26.6 µM and 43.3 µM

O=C(CCl)NCO
inactive: Potency [1] | Potency [2] | Potency [4] | Potency [5] | activation ([6]; at 70.3 µM (top of the series)) -9.09% | Potency [7] | Potency [8] | Potency (Aromatase (Homo sapiens)) | Potency [9]

CC(C)(C1CCC(O)CC1)C1CCC(O)CC1 (configuration not stated)
active: Potency [5] 49 µM [activator] | Potency [6] 54.5 µM
inactive: Potency [1] | Potency [2] | Potency [4] | Potency [7] | Potency [8] | Potency (Aromatase (Homo sapiens)) | Potency [9]

CCN(CC)CCOC(=O)C(O)(c1ccccc1)c1ccccc1
inactive: Potency [1] | Potency [2] | Potency [3] | Potency [4] | Potency [5] | activation ([6]; at 70.3 µM (top of the series)) 1.82% | Potency [7] | Potency [8] | Potency (Aromatase (Homo sapiens)) | Potency [9]

COc1cc(CCN)cc(OC)c1OC
inactive: Potency [1] | Potency [2] | Potency [3] | Potency [4] | Potency [5] | activation ([6]; at 95 µM (top of the series)) -6.66% | Potency [7] | Potency [8] | Potency [9]

NC(=O)OCCCc1ccccc1
inactive: Potency [1] | Potency [2] | Potency [3] | Potency [4] | Potency [5] | activation ([6]; at 70.3 µM (top of the series)) 2.88% | Potency [7] | Potency [8] | Potency (Aromatase (Homo sapiens)) | Potency [9]

C/C(=N\NC(=O)Nc1cc(F)cc(F)c1)c1ncccc1C(=O)O
inactive: Potency [1] | Potency [2] | Potency [3] | Potency [4] | Potency [5] | activation ([6]; at 70.3 µM (top of the series)) -0.0536% | Potency [7] | Potency [8] | Potency (Aromatase (Homo sapiens)) | Potency [9]

O=C1CC(=O)NC(=O)N1
inactive: Potency [1] | Potency [2] | Potency [4] | Potency [5] | activation ([6]; at 70.3 µM (top of the series)) -4.6% | Potency [7] | Potency [8] | Potency (Aromatase (Homo sapiens)) | Potency [9]

CCOC(=O)CC(SP(=S)(OC)OC)C(=O)OCC (configuration not stated)
inactive: Potency [1] | Potency [2] | Potency [3] | Potency [4] | Potency [5] | Potency [7] | Potency [8] | Potency (Aromatase (Homo sapiens)) | Potency [9]

NCCOS(=O)(=O)O
inactive: Potency [1] | Potency [2] | Potency [4] | Potency [5] | activation ([6]; at 70.3 µM (top of the series)) -1.11% | Potency [7] | Potency [8] | Potency (Aromatase (Homo sapiens)) | Potency [9]

CC(=O)CN(CC(C)=O)N=O
inactive: Potency [1] | Potency [2] | Potency [3] | Potency [4] | Potency [5] | activation ([6]; at 70.3 µM (top of the series)) -5.98% | Potency [7] | Potency [8] | Potency (Aromatase (Homo sapiens)) | Potency [9]

O=C(O)c1c(Cl)ccc2cc(Cl)cnc12
inactive: Potency [1] | Potency [2] | Potency [4] | Potency [5] | activation ([6]; at 70.3 µM (top of the series)) 3.83% | Potency [7] | Potency [8] | Potency (Aromatase (Homo sapiens)) | Potency [9]

Source: PubChem BioAssay (Tox21)
